# Measured values taken from PubChem BioAssay AID493098 (Sanford-Burnham Center for Chemical Genomics, 2011).
# In all, about 340,000 compounds went through this assay and about 1,700 (0.5%) were called active. This excerpt belongs to a sample that is enriched for actives. A number with no mark means an inactive call.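 The calls were made as follows: active = compounds whose inhibition of the agonist-driven luminescence signal at 20 µM reaches about 50% (limit read from the data); inactive = the rest.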
# Biological target: C-C chemokine receptor type 6 (Homo sapiens) (UniProt P51684)
# Assay: blockers of CCL20-driven beta-arrestin recruitment to CCR6 – cell-based, CHO-K1, luminescence, uHTS, primary screen (AID 493098);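 also: cells stimulated with CCL20 at 14 nM final; plate controls were DMSO with CCL20 for no effect and DMSO without agonist for full effect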
# Conditions: CHO-K1 CCR6 PathHunter beta-arrestin, CCL20-stimulated, at 20 µM, stronger effect = higher value
# Sequence of C-C chemokine receptor type 6 (Homo sapiens) (P51684 whole entry, looked up): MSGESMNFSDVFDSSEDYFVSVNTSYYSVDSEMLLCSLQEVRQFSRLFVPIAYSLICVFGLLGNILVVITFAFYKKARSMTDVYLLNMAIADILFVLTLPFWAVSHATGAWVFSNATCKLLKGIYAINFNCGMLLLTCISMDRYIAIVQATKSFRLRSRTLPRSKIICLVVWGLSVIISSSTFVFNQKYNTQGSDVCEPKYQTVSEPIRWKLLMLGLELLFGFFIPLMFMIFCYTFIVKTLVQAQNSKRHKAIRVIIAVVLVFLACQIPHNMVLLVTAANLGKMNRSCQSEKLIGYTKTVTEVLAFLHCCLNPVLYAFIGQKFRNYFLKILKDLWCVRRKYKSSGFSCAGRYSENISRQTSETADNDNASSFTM
row,Structure (SMILES),inhibition
1,CC(NC(=O)c1ccccc1)C(=O)Nc1ccccc1 (configuration not stated),-0.64%
2,CSc1nnc(NC(=O)c2nc(S(=O)(=O)Cc3ccc(C)cc3)ncc2Cl)s1,-1.49%
3,C/C(N)=C(\C#N)C(=O)NCCc1ccccn1,4.85%
4,CC(Sc1nc2c([nH]c3ccccc32)c(=O)n1C)c1ccccc1 (configuration not stated),5.65%
5,CCOC(=O)CN1C(=O)C(=O)c2cc(C)ccc21,15.8%
6,CN(C)CCn1c2c(c(SCC(=O)NCc3ccccc3)nc1=O)CCC2,8.36%
7,CCN1CCC(O)(/C=C/c2ccc(C)cc2)C(C(=O)/C=C/c2ccc(C)cc2)C1 (configuration not stated),63.6% (active)
8,C=CCC(C(=O)c1ccccc1)[N+](C)(C)CC=C (configuration not stated),-0.91%
9,Cc1ccc(Br)c(NS(=O)(=O)c2cccc(C(=O)N3CCNC(=O)C3)c2)c1,-11%
10,Cc1ccc(C(=O)NC2CCN(C(=O)Nc3ccc(F)cc3)CC2)cc1,-8.58%
11,N#Cc1cccc(OC(=O)c2ccc3c(=O)n4c(nc3c2)CCC4)c1,9.54%
12,Cc1cc(C)nc(S/C=C/C(=O)c2ccccc2)n1,54.2% (active)
13,Cc1ccc2cccc(O)c2[n+]1[O-],54.9% (active)
14,OCCC1CN(Cc2cccn2-c2nccs2)CCN1CCc1ccccc1 (configuration not stated),3.25%
15,CCCC(C(=O)OCCN(CC)CC)(c1ccccc1)c1ccccc1,11.6%
16,COc1cccc(NC(=O)c2cc(S(=O)(=O)N3CCc4ccccc43)cn2C)c1,-11.8%
17,COC(=O)c1ccc(-c2noc(CN(Cc3ccccn3)CC3CCCO3)n2)cc1 (configuration not stated),5.23%
18,Cc1nc(SCC(=O)NC2CCCCC2C)c(C#N)c(C)c1C (configuration not stated),13%
19,O=[N+]([O-])c1ccc(N(CCO)Cc2ccccc2)c([N+](=O)[O-])c1,12.9%
20,CC1CN(Cc2ccco2)C(=S)N(c2ccccc2)C1=O (configuration not stated),9.82%
21,COc1cccc(CN2CCN(Cc3ccc4cccc(F)c4n3)CC2CCO)c1 (configuration not stated),11.8%
22,CC(=O)c1cccc(NC(=O)N2CCCC2C(=O)NCCC(C)C)c1 (configuration not stated),8%
23,Cc1ccc(OS(=O)Nc2cccc3nccnc23)cc1 (configuration not stated),55.4% (active)

row,Structure (SMILES),inhibition
1,COC(=O)c1cccc(C(=O)N2CCC(CCC(=O)NCc3ccc(F)cc3)CC2)c1,7.16%
2,Cc1cc(C)c(C2C3=C(Nc4c2c(C)nn4-c2ccccn2)c2ccccc2C3=O)c(C)c1 (configuration not stated),53.2% (active)
3,CSCCC(NC(=O)COc1ccccc1)C(=O)OCC(=O)c1cc2ccccc2o1 (configuration not stated),59.6% (active)
4,O=C(CO/N=C/c1ccc(OC(F)F)cc1)NCc1ccc(F)cc1,16.1%
5,Cc1ccc(-n2ncc3c(Nc4cccc(C(=O)O)c4)ncnc32)cc1,9.65%
6,CN(O)C(=S)c1ccccc1,95.7% (active)
7,CC/C=C/C(=O)N1CC2(CC(c3cccc(NC(=O)CC)c3)=NO2)C[C@H]1C(N)=O (some centres not stated),3.3%
8,Cc1ccc(C(=O)CNc2ccc(F)cc2)cc1,90.9% (active)
9,C/C(=N\NC(=O)Cc1ccc(Cl)cc1)c1ccccn1,102% (active)
10,O=S(=O)(Nc1ncccn1)c1ccc(NS(=O)(=O)c2cccc(Cl)c2Cl)cc1,9.31%
11,COc1cccc(CNC(=O)c2cccnc2Sc2ccc(Cl)cc2)c1,-12.9%
12,CCc1ccc(N(C(=O)c2csnn2)C(C(=O)NC2CCCCC2)c2cccnc2)cc1 (configuration not stated),18.2%
13,Cc1ccc(NC(=S)Nc2ccc(F)cc2)cc1,-4.89%
14,COc1cccc(OC)c1C(=O)NC(=S)Nc1ccc(N2CCOCC2)c(Cl)c1,8.18%
15,CCCOC(=O)c1c(NC(=O)c2cnn3c2NC(c2ccccc2)CC3C(F)(F)F)sc2c1CCCC2 (configuration not stated),8.83%
16,O=C(O)c1ccccc1/C=N/Nc1ccc(S(=O)(=O)Nc2ccc(Cl)cc2)cc1[N+](=O)[O-],46.4%
17,Cc1ccc2c(C)c(C(=O)N3CCC(N4CCC(C(=O)NC5CC5)CC4)CC3)oc2c1,1.71%
18,Cc1c(O)c(C)c2c(c1O)C(=O)C[C@@H](c1ccccc1)O2,14.4%
19,Cn1ncc(N2CCN(S(=O)(=O)c3ccc(Br)cc3)CC2)c(Cl)c1=O,6.7%
20,CCCCS(=O)c1snnc1C (configuration not stated),4.33%
21,Cc1ccc(C)c(NC(=O)c2ccc3nccnc3c2)c1,-3.74%
22,CC(=O)c1ccc(N=C2SCCCN2C(=O)C2CCCCC2)cc1,12.7%
23,Cc1ccc(C)c(OCCC(=O)OCC(=O)N2CCN(c3ccccc3)CC2)c1,20.8%

row,Structure (SMILES),inhibition
1,COc1ccc(N2CCN(CCNC(=O)c3nnc(Cc4c(F)cccc4Cl)o3)CC2)cc1,14.8%
2,COc1cccc2sc(Nc3nc(C)c(C(C)=O)s3)nc12,52.1% (active)
3,CCCn1c(C2CCCN2c2nc(-c3ccc(OC)cc3)cs2)nc2ccccc21 (configuration not stated),22.3%
4,O=C(CC1OC(=O)c2ccccc21)NC1CCCCC1 (configuration not stated),19.9%
5,COC(=O)c1ccc([C@@H](O)[C@H](C)C(=O)CC(=O)OC(C)(C)C)cc1,0.65%
6,N#CCCn1cnc2ccccc21,8.21%
7,CCOC(=O)C1CCCN(C(=O)/C=C/c2ccc(OC)cc2)C1 (configuration not stated),6.92%
8,NC(=O)NC(CC(=O)NNC(=O)c1ccccn1)c1ccc(Cl)cc1 (configuration not stated),-16.2%
9,C#CCO[C@@H]1C[C@H](n2cnc3c(=O)[nH]c(NC(=O)C(C)C)nc32)O[C@@H]1CO,-6.43%
10,O=C(O)CCN(Cc1ccccc1)S(=O)(=O)c1c(Cl)cccc1Cl,4.62%
11,COC(=O)c1ccc(NCC(=O)c2ccccc2)cc1,72.6% (active)
12,CC(C)[C@H](NC(=O)N1CCn2c1nc1ccccc12)C(=O)NCCc1ccccc1,20.7%
13,CN(CC(=O)O)C(=O)c1ccccc1,-10.2%
14,CCOc1ccc(C(=O)NC(=S)Nc2ccc(N3CCOCC3)c(Cl)c2)cc1[N+](=O)[O-],53.9% (active)
15,COc1ccc(CCOC(=O)CNC(=O)c2ccc(Cl)cc2Cl)cc1,27.9%
16,Cc1ccc2c(c1)C1C[N+](C)(CC(=O)c3ccccc3)CCC1N2C(=O)c1ccccc1Cl (configuration not stated),7.95%
17,CC(C)OC(=O)CN1C(=O)C(=O)c2ccccc21,108% (active)
18,Cc1csc(SCC(=O)N(c2ccccc2)C(C)C)n1,13.7%
19,CC(C)(C)CN1CCNC(=O)C1CC(=O)NC1Cc2ccccc2C1 (configuration not stated),-8.22%
20,O=C(NN=Cc1ccc([N+](=O)[O-])cc1)C1CC1,-1.3%
21,Cc1cc(Cl)nc(NC(=O)Nc2cccc(Cl)c2)n1,16%
22,CCc1nccn1S(=O)(=O)c1cccc([N+](=O)[O-])c1,3.26%
23,CCCOC(=O)Cc1c(O)c2ccccc2[nH]c1=O,-17.8%

row,Structure (SMILES),inhibition
1,Cc1ccc2oc(=O)c3cnn(CC(=O)N(Cc4ccco4)C4CCCCC4)c3c2c1,20.4%
2,O=[N+]([O-])c1cc(Br)c(O)c(/C=N/Nc2nc3ccccc3s2)c1,54.2% (active)
3,COc1ccc(CNc2nccs2)cc1,19.1%
4,COC(=O)Cc1ccc(NC(=S)NCc2ccccc2)cc1,-10.8%
5,Cc1cc2oc(=O)cc(CN(C)Cc3ccc(OC(F)F)cc3)c2cc1Cl,21.5%
6,Cc1cc(C(=O)N/N=C/c2cc([N+](=O)[O-])cc(C)c2O)n[nH]1,34.7%
7,C#CCOc1ccc(/C=C2/C(=O)NN(c3ccccc3)C2=O)cc1OC,12%
8,O=[N+]([O-])c1ccc(C=NN=Cc2ccc([N+](=O)[O-])cc2)cc1,9.6%
9,O=S(=O)(Nc1cc(Cl)ccc1N1CCOCC1)c1ccccc1Cl,17.2%
10,COC(=O)c1ccc(NC(=S)NN2CCOCC2)cc1,1.46%
11,Cc1cc(NC(=O)CCC(=O)N(Cc2ccccc2)C(C(=O)NC2CCCC2)c2ccc(C)o2)no1 (configuration not stated),7.11%
12,COC(=O)c1ccc(NC(=O)CSc2nncc3ccc(OC)c(OC)c23)cc1,-2.84%
13,Cc1cccc(NC(=O)CCN2CC(C)CC(C)C2)c1 (configuration not stated),8.72%
14,Cc1csc(NC(=S)Nc2cccc(Cl)c2)n1,60% (active)
15,COCC1CCCN(Cc2cn[nH]c2-c2cc3ccccc3o2)C1 (configuration not stated),7.28%
16,CCCC1CCC(=NNC(=S)NCCc2ccccc2)CC1 (configuration not stated),54.4% (active)
17,COc1cc(CNc2ncn[nH]2)ccc1OCc1ccccc1C,-5.7%
18,O=C(/C=C/Sc1ncn[nH]1)c1ccc(Cl)cc1,31.6%
19,COc1ccc2c(c1)c(=Cc1ccc(N(C)C)cc1)c1cc(-c3ccccc3)[n+](C)n12,67.2% (active)
20,O=C(NC1=CC(=O)c2ccccc2C1=O)c1ccccc1,83% (active)
21,COc1ccc2sc(-c3ccc(N(C)C)cc3)c(C#CCO)c2c1,-34.2%
22,COc1ccc(C(=O)NCc2ccccc2C)cc1S(=O)(=O)NC1CCCC1,2.68%
23,O=C1c2ccccc2-c2ncnc3c(N4CCOCC4)cc(N4CCOCC4)c1c23,55.9% (active)
